# Results published in paper PMC5540273 (PLoS ONE, 2017).
# Where “and” joins values, the source holds several entries; their conditions need not be identical. Equal values may be shown once. Read-outs that look alike come from different tables or passages of the source.
# Tests used:
# DAPK1 = conditions: concentration: 1 μM, replicates: in singlicate, n = 1
# DAPK2 = conditions: concentration: 1 μM, replicates: in singlicate, n = 1
# DAPK3 = conditions: concentration: 1 μM, replicates: in singlicate, n = 1
# DCAMKL1 = tested on: T1, DCAMKL1; conditions: concentration: 1 μM, replicates: in singlicate, n = 1
# T1 construct: gene DCLK1
# DCAMKL2 = tested on: T2, DCAMKL2; conditions: concentration: 1 μM, replicates: in singlicate; n = 1
# T2 construct: gene DCLK2
# DCAMKL3 = tested on: T3, DCAMKL3; conditions: concentration: 1 μM, replicates: in singlicate, n = 1
# T3 construct: gene DCLK3
# DDR1 = conditions: concentration: 1 μM, replicates: in singlicate, n = 1
# DDR2 = conditions: concentration: 1 μM, replicates: in singlicate, n = 1
# DLK = tested on: T4, DLK; conditions: concentration: 1 μM, replicates: in singlicate, n = 1
# T4 construct: gene MAP3K12
# DMPK2 = tested on: T5, DMPK2; conditions: concentration: 1 μM, replicates: in singlicate, n = 1
# T5 construct: gene CDC42BPG
# DMPK = conditions: concentration: 1 μM, replicates: in singlicate, n = 1
# DRAK1 = tested on: T6, DRAK1; conditions: concentration: 1 μM, replicates: in singlicate, n = 1
# T6 construct: gene STK17A
# DRAK2 = tested on: T7, DRAK2; conditions: concentration: 1 μM, replicates: in singlicate; n = 1
# T7 construct: gene STK17B
# DYRK1A = conditions: concentration: 1 μM, replicates: in singlicate; n = 1
# DYRK1B = conditions: concentration: 1 μM, replicates: in singlicate, n = 1
# DYRK2 = conditions: concentration: 1 μM, replicates: in singlicate, n = 1
# EGFR = conditions: concentration: 1 μM, replicates: in singlicate, n = 1
# EIF2AK1 = conditions: concentration: 1 μM, replicates: in singlicate; n = 1
# EPHA1 = conditions: concentration: 1 μM, replicates: in singlicate, n = 1
# EPHA2 = conditions: concentration: 1 μM, replicates: in singlicate, n = 1
# 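Note: KINOMEscan kinase panel screen.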
compound,measurement,setting,value
CC(=O)Nc1ccc(COc2ccc(Nc3ccnc4cc(-c5ccccn5)ccc34)cc2)cc1.Cl [GW440148],%Inh,DAPK1,0%
same,%Inh,DAPK2,0%
same,%Inh,DAPK3,21%
same,%Inh,DCAMKL1,5%
same,%Inh,DCAMKL2,0%
same,%Inh,DCAMKL3,9%
same,%Inh,DDR1,29%
same,%Inh,DDR2,0%
same,%Inh,DLK,71%
same,%Inh,DMPK2,2%
same,%Inh,DMPK,0%
same,%Inh,DRAK1,1%
same,%Inh,DRAK2,21%
same,%Inh,DYRK1A,4%
same,%Inh,DYRK1B,33%
same,%Inh,DYRK2,11%
same,%Inh,EGFR,23%
same,%Inh,EIF2AK1,0%
same,%Inh,EPHA1,11%
same,%Inh,EPHA2,0%
Cl.Oc1cccc(Nc2ccnc3cc(-c4ccncc4)ccc23)c1 [GW494601],%Inh,DAPK1,5%
same,%Inh,DAPK2,3%
same,%Inh,DAPK3,15%
same,%Inh,DCAMKL1,4%
same,%Inh,DCAMKL2,0%
same,%Inh,DCAMKL3,8%
same,%Inh,DDR1,68%
same,%Inh,DDR2,82%
same,%Inh,DLK,54%
same,%Inh,DMPK2,0%
same,%Inh,DMPK,0%
same,%Inh,DRAK1,11%
same,%Inh,DRAK2,0%
same,%Inh,DYRK1A,25%
same,%Inh,DYRK1B,7%
same,%Inh,DYRK2,43%
same,%Inh,EGFR,76%
same,%Inh,EIF2AK1,0%
same,%Inh,EPHA1,98.8%
same,%Inh,EPHA2,84%
Cc1ccc(NC(=O)c2ccnc(N3CCN(C)CC3)c2)cc1-c1ccc(C(=O)NCC2CC2)cc1 [GW775604],%Inh,DAPK1,5%
same,%Inh,DAPK2,0%
same,%Inh,DAPK3,0%
same,%Inh,DCAMKL1,0%
same,%Inh,DCAMKL2,15%
same,%Inh,DCAMKL3,0%
same,%Inh,DDR1,77%
same,%Inh,DDR2,59%
same,%Inh,DLK,0%
same,%Inh,DMPK2,0%
same,%Inh,DMPK,7%
same,%Inh,DRAK1,0%
same,%Inh,DRAK2,0%
same,%Inh,DYRK1A,0%
same,%Inh,DYRK1B,0%
same,%Inh,DYRK2,0%
same,%Inh,EGFR,0%
same,%Inh,EIF2AK1,0%
same,%Inh,EPHA1,0%
same,%Inh,EPHA2,0%
CC(C)(CN)c1nc(-c2ccc(Cl)c(O)c2)c(-c2ccncc2)[nH]1.O=C(O)C(F)(F)F [SB-477794],%Inh,DAPK1; 1 µM,11% and 19%
same,%Inh,DAPK2; 1 µM,0% and 5%
same,%Inh,DAPK3; 1 µM,33% and 17%
same,%Inh,DCAMKL1; 1 µM,7% and 3%
same,%Inh,DCAMKL2,0%
same,%Inh,DCAMKL3; 1 µM,29% and 36%
same,%Inh,DDR1; 1 µM,94.5% and 90.8%
same,%Inh,DDR2; 1 µM,80% and 78%
same,%Inh,DLK; 1 µM,37% and 42%
same,%Inh,DMPK2; 1 µM,90.8% and 88%
same,%Inh,DMPK; 1 µM,0% and 98.6%
same,%Inh,DRAK1; 1 µM,0% and 5%
same,%Inh,DRAK2,0%
same,%Inh,DYRK1A,0%
same,%Inh,DYRK1B; 1 µM,0% and 5%
same,%Inh,DYRK2; 1 µM,0% and 5%
same,%Inh,EGFR; 1 µM,70% and 47%
same,%Inh,EIF2AK1,0%
same,%Inh,EPHA1; 1 µM,97.1% and 95.8%
same,%Inh,EPHA2; 1 µM,26% and 33%
c1ccc(-c2n[nH]cc2-c2ccnc3ccccc23)nc1 [GW271431],%Inh,DAPK1,0%
same,%Inh,DAPK2,0%
same,%Inh,DAPK3,26%
same,%Inh,DCAMKL1,12%
same,%Inh,DCAMKL2,11%
same,%Inh,DCAMKL3,0%
same,%Inh,DDR1,8%
same,%Inh,DDR2,0%
same,%Inh,DLK,3%
same,%Inh,DMPK2,18%
same,%Inh,DMPK,2%
same,%Inh,DRAK1,19%
same,%Inh,DRAK2,18%
same,%Inh,DYRK1A,17%
same,%Inh,DYRK1B,20%
same,%Inh,DYRK2,0%
same,%Inh,EGFR,35%
same,%Inh,EIF2AK1,14%
same,%Inh,EPHA1,16%
same,%Inh,EPHA2,4%
